# In PubChem BioAssay (NCATS):
# Inconclusive results are not listed. Active and inactive are the calls of the source. Calls come from the whole dose curve; as a rule, active = well fitted inhibition curve with a large enough effect; inconclusive = small, poorly fitted or top-dose-only effect; inactive = flat fitted curve, though single readings scatter.
# Molecular target: Glutathione peroxidase 1 (Homo sapiens) (UniProt P07203)
# Experiment: Primary qHTS Assay for Inhibitors of Recombinant Selenoprotein Glutathione Peroxidase 1 (GPX1) (AID 1845191)
# Details: recombinant GPX1, GR-coupled NADPH fluorescence, 15 min; series mostly up to 48.8 µM; activity, negative = inhibition: at the top concentration
# How it was run: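 GPX1 10 nM, GR 100 nM, GSH 1 mM, NADPH 0.5 mM, CHP 0.5 mM (final). 30-min cpd preincubation, RT. Ex340/Em450 read t=0, t=15 min.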
# % is set by controls: 0 for no effect and ±100 for the full control effect.
# Note: nearly all actives have a fitted effect of over 65% in size.
# Glutathione peroxidase 1 (Homo sapiens), sequence (P07203 whole entry, looked up): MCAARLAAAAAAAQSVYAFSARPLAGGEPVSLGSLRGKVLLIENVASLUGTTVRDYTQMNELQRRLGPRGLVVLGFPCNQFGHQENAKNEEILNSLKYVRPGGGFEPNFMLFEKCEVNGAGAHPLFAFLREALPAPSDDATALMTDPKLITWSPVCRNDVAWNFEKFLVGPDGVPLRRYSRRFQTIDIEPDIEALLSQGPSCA
Structure (SMILES),Potency,"activity, negative = inhibition",outcome
CN(C)c1ccc(/C=C2\C(=O)Nc3ccccc32)cc1,inactive,,
CN(C)CCC(c1ccc(Cl)cc1)c1ccccn1 (stereo unspecified),,-19% (inactive),
CC[C@H]1OC(=O)[C@H](C)C(O[C@H]2C[C@@](C)(OC)[C@@H](O)[C@H](C)O2)[C@H](C)[C@@H](OC2O[C@H](C)C[C@H](N(C)C)[C@H]2O)[C@](C)(O)C[C@@H](C)CN(C)[C@H](C)[C@@H](O)[C@]1(C)O (stereo partly specified),,0.714% (inactive),
O=c1[nH]c2cc(C(F)(F)F)ccc2n1-c1cc(C(F)(F)F)ccc1O,,-24.3% (inactive),
CC(C)CC(NP(=O)(O)O[C@@H]1O[C@@H](C)[C@H](O)[C@@H](O)[C@H]1O)C(=O)NC(Cc1c[nH]c2ccccc12)C(=O)O (stereo partly specified),,1.78% (inactive),
NO,,,inactive
CC(=O)SCC[N+](C)(C)C,,4.3% (inactive),
COCCOc1cc2nc[nH]c(=O)c2cc1OCCOC,,-8.64% (inactive),
NCC1OC(O[C@H]2[C@H](O)[C@@H](OC3C(O)C(N)CC(N)C3OC3OC(CO)C(O)C(O)C3N)O[C@@H]2CO)C(N)C(O)C1O (stereo partly specified),,-33.2% (inactive),
Oc1ccc(C2CNCc3sccc32)cc1O (stereo unspecified),,,inactive
O=C(/C=C/c1ccc(O)cc1)c1ccc(O)cc1O,inactive,,
O=[N+]([O-])c1ccc(CSc2ncnc3c2ncn3[C@@H]2O[C@H](CO)[C@@H](O)[C@H]2O)cc1,,3.24% (inactive),
NC(N)=NC(=O)c1nc(Cl)c(N2CCCCCC2)nc1N,,-25.1% (inactive),
CCOC(=O)C1=C(C)NC(C)=C(C(=O)OCC)C1c1c(F)c(F)c(F)c(F)c1F,,-35.6% (inactive),
NCCCS(=O)(=O)O,,,inactive
CCC1C(=O)OCC1Cc1cncn1C (stereo unspecified),inactive,,
CC(=O)/C=C1\C(=O)N(C)c2ccccc21,,3.92% (inactive),
CCCCCCCCCCCCCCCCCCN(CCCCCCCCCCCCCCCCCC)CCCN(CCO)CCO,,,inactive
CN1CCc2ccccc2Cc2[nH]c3ccccc3c2CC1,,2.16% (inactive),

Structure (SMILES),Potency,"activity, negative = inhibition",outcome
OC[C@H]1O[C@@H](n2cnc3c(NC4CCCCC4)ncnc32)[C@H](O)[C@@H]1O,,-5.03% (inactive),
COc1cccc(C(=O)NCCN2CCN(c3ccc(Cl)cc3)CC2)c1,,4.63% (inactive),
O=Nc1ccc2oc(=O)ccc2c1,,,inactive
COc1cc2c(CCNC(C)=O)c[nH]c2cc1Cl,,-18.2% (inactive),
Nc1nc(Cl)nc2c1ncn2[C@@H]1O[C@H](COP(=O)(O)OP(=O)(O)OP(=O)(O)O)[C@@H](O)[C@H]1O,,-12.4% (inactive),
NCCSSCCN,,0.0708% (inactive),
CC[C@@H](C)[C@H]1O[C@]2(CC[C@H]1C)C[C@@H]1C[C@@H](CC=C(C)[C@@H](O[C@H]3C[C@H](OC)[C@@H](O[C@H]4C[C@H](OC)[C@@H](O)[C@H](C)O4)[C@H](C)O3)[C@@H](C)C=CC=C3CO[C@@H]4[C@H](O)C(C)=C[C@@H](C(=O)O1)[C@]34O)O2,,-5.1% (inactive),
O=P(O)(O)C(Cl)(Cl)P(=O)(O)O,inactive,,
CN[C@H](CC(C)C)C(=O)N[C@H]1C(=O)N[C@@H](CC(N)=O)C(=O)N[C@H]2C(=O)N[C@H]3C(=O)N[C@H](C(=O)N[C@H](C(=O)O)c4cc(O)cc(O)c4-c4cc3ccc4O)[C@H](O)c3ccc(c(Cl)c3)Oc3cc2cc(c3O[C@@H]2O[C@H](CO)[C@@H](O)[C@H](O)[C@H]2O[C@H]2C[C@](C)(N)[C@H](O)[C@H](C)O2)Oc2ccc(cc2Cl)[C@H]1O,inactive,,
N#C/C(=C\c1ccc(O)c(O)c1)C(=O)c1ccc(O)c(O)c1,,,inactive
C=CC(N)CCC(=O)O (stereo unspecified),inactive,,
CN(C)C(N)=NCCC[C@H](N)C(=O)O,,,inactive
NC(=O)C(=O)O,,-5.41% (inactive),
CCC(CO)Nc1nc(NCc2ccccc2)c2ncn(C(C)C)c2n1 (stereo unspecified),,-11.8% (inactive),
COc1ccc2c(c1)CCC1C2CC[C@@]2(C)C1CC[C@@H]2NCCCCCCN1C(=O)CCC1=O (stereo partly specified),,-25.1% (inactive),
COc1cc(OC)cc(-c2cc3cnc(N)nc3nc2NC(=O)NC(C)(C)C)c1,,,inactive
O=C(O)CC[C@@H](C(=O)O)N1C(=O)c2ccccc2C1=O,,,inactive
O=C(Nc1ccccc1)c1cc([N+](=O)[O-])ccc1Cl,,,inactive
CC1CN(S(=O)(=O)c2cccc3cnccc23)CCN1 (stereo unspecified),,-19.3% (inactive),

# Molecular target: Phospholipid hydroperoxide glutathione peroxidase GPX4 (Homo sapiens) (UniProt P36969)
# Sequence (P36969 whole entry, looked up): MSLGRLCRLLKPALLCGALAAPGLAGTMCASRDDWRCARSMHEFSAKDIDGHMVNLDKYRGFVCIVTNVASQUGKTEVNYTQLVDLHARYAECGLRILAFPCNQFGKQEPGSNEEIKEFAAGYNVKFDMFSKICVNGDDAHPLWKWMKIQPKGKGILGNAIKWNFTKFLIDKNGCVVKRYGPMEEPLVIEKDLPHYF
# Experiment: Primary qHTS Assay for Inhibitors of Recombinant Selenoprotein Glutathione Peroxidase 4 (GPX4) (AID 1845192)
# Details: recombinant GPX4, GR-coupled NADPH fluorescence, 15 min; series mostly up to 50 µM; activity change, negative = inhibition: at the top concentration
# How it was run: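 qHTS, GR-coupled: GPX4 200 nM + cpd 30 min RT → GSH 1 mM, NADPH 0.5 mM, GR 100 nM → CHP 0.5 mM start; fluor 340/450 at t0 and t15 min; no-enzyme wells as control.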
Structure (SMILES),"activity change, negative = inhibition",outcome,Potency
CN(C)c1ccc(/C=C2\C(=O)Nc3ccccc32)cc1,-0.328% (inactive),,
CN(C)CCC(c1ccc(Cl)cc1)c1ccccn1 (stereo unspecified),-6.14% (inactive),,
CC[C@H]1OC(=O)[C@H](C)C(O[C@H]2C[C@@](C)(OC)[C@@H](O)[C@H](C)O2)[C@H](C)[C@@H](OC2O[C@H](C)C[C@H](N(C)C)[C@H]2O)[C@](C)(O)C[C@@H](C)CN(C)[C@H](C)[C@@H](O)[C@]1(C)O (stereo partly specified),-1.96% (inactive),,
O=c1[nH]c2cc(C(F)(F)F)ccc2n1-c1cc(C(F)(F)F)ccc1O,-17.9% (inactive),,
CC(C)CC(NP(=O)(O)O[C@@H]1O[C@@H](C)[C@H](O)[C@@H](O)[C@H]1O)C(=O)NC(Cc1c[nH]c2ccccc12)C(=O)O (stereo partly specified),1.95% (inactive),,
NO,,inactive,
CC(=O)SCC[N+](C)(C)C,,inactive,
COCCOc1cc2nc[nH]c(=O)c2cc1OCCOC,0.749% (inactive),,
NCC1OC(O[C@H]2[C@H](O)[C@@H](OC3C(O)C(N)CC(N)C3OC3OC(CO)C(O)C(O)C3N)O[C@@H]2CO)C(N)C(O)C1O (stereo partly specified),-17% (inactive),,
Oc1ccc(C2CNCc3sccc32)cc1O (stereo unspecified),3.17% (inactive),,
O=C(/C=C/c1ccc(O)cc1)c1ccc(O)cc1O,,,inactive
O=[N+]([O-])c1ccc(CSc2ncnc3c2ncn3[C@@H]2O[C@H](CO)[C@@H](O)[C@H]2O)cc1,,inactive,
NC(N)=NC(=O)c1nc(Cl)c(N2CCCCCC2)nc1N,-20.7% (inactive),,
CCOC(=O)C1=C(C)NC(C)=C(C(=O)OCC)C1c1c(F)c(F)c(F)c(F)c1F,-31% (inactive),,
NCCCS(=O)(=O)O,,inactive,
CCC1C(=O)OCC1Cc1cncn1C (stereo unspecified),,,inactive
CC(=O)/C=C1\C(=O)N(C)c2ccccc21,0.0252% (inactive),,
CCCCCCCCCCCCCCCCCCN(CCCCCCCCCCCCCCCCCC)CCCN(CCO)CCO,,inactive,
CN1CCc2ccccc2Cc2[nH]c3ccccc3c2CC1,,inactive,

Structure (SMILES),"activity change, negative = inhibition",outcome,Potency
OC[C@H]1O[C@@H](n2cnc3c(NC4CCCCC4)ncnc32)[C@H](O)[C@@H]1O,-3.8% (inactive),,
COc1cccc(C(=O)NCCN2CCN(c3ccc(Cl)cc3)CC2)c1,2.01% (inactive),,
O=Nc1ccc2oc(=O)ccc2c1,,inactive,
COc1cc2c(CCNC(C)=O)c[nH]c2cc1Cl,-15.6% (inactive),,
Nc1nc(Cl)nc2c1ncn2[C@@H]1O[C@H](COP(=O)(O)OP(=O)(O)OP(=O)(O)O)[C@@H](O)[C@H]1O,-8.86% (inactive),,
NCCSSCCN,,inactive,
CC[C@@H](C)[C@H]1O[C@]2(CC[C@H]1C)C[C@@H]1C[C@@H](CC=C(C)[C@@H](O[C@H]3C[C@H](OC)[C@@H](O[C@H]4C[C@H](OC)[C@@H](O)[C@H](C)O4)[C@H](C)O3)[C@@H](C)C=CC=C3CO[C@@H]4[C@H](O)C(C)=C[C@@H](C(=O)O1)[C@]34O)O2,,inactive,
O=P(O)(O)C(Cl)(Cl)P(=O)(O)O,,,inactive
CN[C@H](CC(C)C)C(=O)N[C@H]1C(=O)N[C@@H](CC(N)=O)C(=O)N[C@H]2C(=O)N[C@H]3C(=O)N[C@H](C(=O)N[C@H](C(=O)O)c4cc(O)cc(O)c4-c4cc3ccc4O)[C@H](O)c3ccc(c(Cl)c3)Oc3cc2cc(c3O[C@@H]2O[C@H](CO)[C@@H](O)[C@H](O)[C@H]2O[C@H]2C[C@](C)(N)[C@H](O)[C@H](C)O2)Oc2ccc(cc2Cl)[C@H]1O,,,inactive
N#C/C(=C\c1ccc(O)c(O)c1)C(=O)c1ccc(O)c(O)c1,,inactive,
C=CC(N)CCC(=O)O (stereo unspecified),,,inactive
CN(C)C(N)=NCCC[C@H](N)C(=O)O,3.39% (inactive),,
NC(=O)C(=O)O,,inactive,
CCC(CO)Nc1nc(NCc2ccccc2)c2ncn(C(C)C)c2n1 (stereo unspecified),-3.97% (inactive),,
COc1ccc2c(c1)CCC1C2CC[C@@]2(C)C1CC[C@@H]2NCCCCCCN1C(=O)CCC1=O (stereo partly specified),-20.2% (inactive),,
COc1cc(OC)cc(-c2cc3cnc(N)nc3nc2NC(=O)NC(C)(C)C)c1,,inactive,
O=C(O)CC[C@@H](C(=O)O)N1C(=O)c2ccccc2C1=O,,inactive,
O=C(Nc1ccccc1)c1cc([N+](=O)[O-])ccc1Cl,,inactive,
CC1CN(S(=O)(=O)c2cccc3cnccc23)CCN1 (stereo unspecified),-13.2% (inactive),,
